# Test results as given in PubChem BioAssay (EPA / NIEHS).
# The source made the active and inactive calls. Rule for the calls: active = hit-call score of the fitted dose curve at least 0.9, where 1 is the maximum; inactive = score below 0.9.
# Read-out: Nuclear factor erythroid 2-related factor 2 (Homo sapiens) (UniProt Q16236)
# Test: LTEA_HepaRG_NFE2L2: Life Technologies and Expression Analysis (LTEA) Assay for Nuclear factor erythroid 2-related factor 2 (NFE2L2) Transcription Factor using HepaRG (AID 2283527);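 for outcome: TaqMan qRT-PCR transcript level normalised to ACTB GAPDH and POLR2A housekeeping genes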
# Conditions: mRNA level, 48 h; actives raise or lower the signal
# Procedure, shortened: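 NFE2L2 transcript level was read by qRT-PCR (housekeeping ACTB/GAPDH/POLR2A normalisation) after 48 h chemical treatment of HepaRG in serum-free induction medium. Duplicate 8-point half-log curves, top 100 uM, 0.5% DMSO vehicle; up- or down-regulation fitted against vehicle.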
# Sequence of Nuclear factor erythroid 2-related factor 2 (Homo sapiens) (Q16236 whole entry, looked up): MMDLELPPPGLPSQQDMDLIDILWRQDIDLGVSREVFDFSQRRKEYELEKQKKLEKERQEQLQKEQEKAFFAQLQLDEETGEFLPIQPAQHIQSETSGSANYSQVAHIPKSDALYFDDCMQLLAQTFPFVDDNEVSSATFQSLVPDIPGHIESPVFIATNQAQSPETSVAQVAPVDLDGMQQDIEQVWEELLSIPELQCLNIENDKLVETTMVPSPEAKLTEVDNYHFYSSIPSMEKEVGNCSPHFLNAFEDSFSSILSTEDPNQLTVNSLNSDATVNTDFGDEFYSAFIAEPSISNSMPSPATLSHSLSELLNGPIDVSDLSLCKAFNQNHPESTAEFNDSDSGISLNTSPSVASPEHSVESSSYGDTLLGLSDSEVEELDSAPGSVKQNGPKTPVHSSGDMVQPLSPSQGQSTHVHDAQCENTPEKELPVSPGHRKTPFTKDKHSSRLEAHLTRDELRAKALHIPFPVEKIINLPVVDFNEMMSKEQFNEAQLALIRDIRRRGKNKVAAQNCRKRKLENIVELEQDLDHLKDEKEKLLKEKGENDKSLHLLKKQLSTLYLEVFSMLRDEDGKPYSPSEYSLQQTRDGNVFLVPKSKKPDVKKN
Structure (SMILES),outcome,AC50
NC(=Nc1ccccc1)Nc1ccccc1,inactive,–
CC(COCC(C)OC(=O)c1ccccc1)OC(=O)c1ccccc1 (centres undefined),inactive,–
CCCCCCCCCCCCCCOS(=O)(=O)O,inactive,–
CC(C)(C)c1ccccc1,inactive,–
COC(=O)[C@H]1[C@H]2C[C@@H]3c4[nH]c5cc(OC)ccc5c4CCN3C[C@H]2C[C@@H](OC(=O)c2cc(OC)c(OC)c(OC)c2)[C@@H]1OC,–,42.2 µM (active)
C/C=C/C=C/C(=O)O,inactive,–
CC(N)=O,inactive,–
CCc1cc(C2=C(C(=O)O)N(c3ccccc3C(F)(F)F)S(=O)(=O)c3ccccc32)cc2c1OCO2,–,50 µM (active)
CCc1nc(N)nc(N)c1-c1ccc(Cl)cc1,inactive,–
O=C(Oc1ccccc1)c1cccc(C(=O)Oc2ccccc2)c1,inactive,–
CCCC[C@H]1CN(CC2CCOCC2)C(=O)OC12CCN(C1(C)CCN(C(=O)c3c(C)ncnc3C)CC1)CC2,inactive,–
CC(C)c1cccc(C(C)C)c1NC(=O)NS(=O)(=O)c1cc(C(C)(C)O)co1,inactive,–
O=C1O[C@H]([C@H](O)CO)C(O)=C1O,inactive,–
Oc1ccccc1O,inactive,–
O=Cc1ccccc1C=O,inactive,–
O=C(NS(=O)(=O)/C=C/c1cccs1)c1ccc(F)cc1Br,inactive,–
O=C1NC(=O)C(c2ccccc2)(c2ccccc2)N1,inactive,–
CCCCCCCCCC[N+](C)(C)[O-],inactive,–
CC(=O)CC(c1ccccc1)c1c(O)c2ccccc2oc1=O (centres undefined),inactive,–
